In PubChem BioAssay AID1159580 (chemical genetic matrix, 2015):
Values joined by “and” are separate entries in the source; they are usually repeats but may differ in a detail not shown here. Identical values can stand only once. Out of some 5,500 compounds screened, about 2,000 (36%) were called active. Not shown: some 18% with an inconclusive outcome. No stated cut-off is given here; in the data, active means normalized growth mostly below about 0.91 (no sharp cut-off); inconclusive means no clear call, values can overlap the other calls; inactive means mostly above about 0.92. The list shows a part of the results.

Experiment: chemical genetic growth profiling, strain panel (AID 1159580);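 further: tested at 20 µM; growth read once vehicle control cultures reached saturation at 30 °C; 1 = growth at the plate median or of vehicle wells; lower values mean less growth of the strain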
Settings: S. cerevisiae deletion strains, growth OD

Measured: normalized growth

COC(=O)C(N)CS (stereo unspecified)
inactive: locus YAL013W, strain DEP1, hits give low values 0.991 | locus YAL021C, strain ccr4, hits give low values 0.93 | locus YAL026C, strain drs2, hits give low values 0.967 | locus YAL030W, strain snc1, hits give low values 0.993 | locus YBL061C, strain skt5, hits give low values 0.998 | locus YBR009C, strain hhf1, hits give low values 0.958 | locus YBR021W, strain FUR4, hits give low values 0.994 | locus YBR023C, strain chs3, hits give low values 1.02 | locus YBR171W, strain sec66, hits give low values 0.984 | locus YBR229C, strain ROT2, hits give low values 0.992 | locus YBR231C, strain swc5, hits give low values 0.974 | locus YBR279W, strain paf1, hits give low values 1.01 | locus YCL011C, strain gbp2, hits give low values 0.996 | locus YCL016C, strain dcc1, hits give low values 1.04 | locus YCL029C, strain bik1, hits give low values 0.964 | locus YCL069W, strain vba3, hits give low values 0.954 | locus YCR088W, strain abp1, hits give low values 0.982 | locus YDL005C, strain med2, hits give low values 1 | locus YDL035C, strain GPR1, hits give low values 0.978 | locus YDL040C, strain nat1, hits give low values 0.99 | locus YDL074C, strain BRE1, hits give low values 0.98 | locus YDL101C, strain DUN1, hits give low values 0.984 | locus YDL134C, strain PPH21, hits give low values 0.977 | locus YDL185W, strain tfp1, hits give low values 0.966 | locus YDL192W, strain arf1, hits give low values 0.975 | locus YDR001C, strain nth1, hits give low values 0.984 | locus YDR069C, strain doa4, hits give low values 0.959 | locus YDR101C, strain arx1, hits give low values 0.985 | locus YDR137W, strain rgp1, hits give low values 0.924 | locus YDR150W, strain NUM1, hits give low values 0.996 | locus YDR159W, strain sac3, hits give low values 0.929 | locus YDR162C, strain NBP2, hits give low values 0.985 | locus YDR195W, strain ref2 1.03 | locus YDR297W, strain sur2, hits give low values 0.98 | locus YDR318W, strain mcm21, hits give low values 0.93 | locus YDR334W, strain swr1, hits give low values 0.959 | locus YDR335W, strain msn5, hits give low values 0.995 | locus YDR388W, hits give low values 0.951 | locus YDR392W, strain spt3, hits give low values 0.806 | locus YDR502C, strain sam2, hits give low values 0.98 | locus YEL003W, strain gim4, hits give low values 0.966 | locus YEL037C, strain rad23, hits give low values 0.978 | locus YEL061C, strain CIN8 (second series), hits give low values 0.966 | locus YEL061C, strain CIN8, hits give low values 0.997 | locus YER015W, strain faa2, hits give low values 0.997 | locus YER016W, strain bim1, hits give low values 0.997 | locus YER110C, hits give low values 0.991 | locus YER111C, strain swi4, hits give low values 1.03 | locus YER155C, strain BEM2 (second series), hits give low values 0.886 | locus YER155C, strain BEM2, hits give low values 1 | locus YER167W, strain BCK2, hits give low values 0.971 | locus YFR010W, strain ubp6, hits give low values 0.94 | locus YGL078C, strain dbp3, hits give low values 0.988 | locus YGL086W, strain mad1, hits give low values 0.976 | locus YGL167C, strain pmr1, hits give low values 0.977 | locus YGL173C, strain kem1, hits give low values 0.938 | locus YGL227W, strain vid30, hits give low values 0.971 | locus YGL240W, strain doc1, hits give low values 0.941 | locus YGL248W, strain PDE1, hits give low values 0.959 | locus YGL253W, strain hxk2, hits give low values 0.976 | locus YGR078C, strain PAC10, hits give low values 0.976 | locus YGR135W, strain pre9, hits give low values 0.947 | locus YGR229C, strain SMI1, hits give low values 0.949 | locus YGR252W, strain gcn5, hits give low values 0.883 | locus YHR013C, strain ard1, hits give low values 0.938 | locus YHR027C, strain rpn1, hits give low values 0.97 | locus YHR030C, strain SLT2, hits give low values 0.99 and 1.05 | locus YHR079C, strain IRE1 (second series), hits give low values 0.964 | locus YHR079C, strain IRE1, hits give low values 1.04 | locus YHR094C, strain hxt1, hits give low values 0.991 | locus YHR129C, strain ARP1, hits give low values 0.992 | locus YHR142W, strain chs7, hits give low values 1 | locus YHR200W, strain rpn10, hits give low values 0.973 | locus YIL066C, strain RNR3, hits give low values 0.975 | locus YIL073C, strain SPO22, hits give low values 0.903 | locus YIL125W, strain kgd1, hits give low values 0.991 | locus YIR030C, strain dcg1, hits give low values 0.984 | locus YJL092W, strain hpr5, hits give low values 0.995 | locus YJL095W, strain BCK1 (second series), hits give low values 0.995 | locus YJL095W, strain BCK1, hits give low values 0.929 and 1.04 | locus YJL115W, strain asf1, hits give low values 0.977 | locus YJL129C, strain trk1, hits give low values 1.01 | locus YJL134W, strain LCB3, hits give low values 0.996 | locus YJL154C, strain vps35, hits give low values 0.97 | locus YJL164C, strain tpk1, hits give low values 0.965 | locus YJL166W, strain qcr8, hits give low values 0.961 | locus YJL168C, strain set2, hits give low values 0.979 | locus YJL187C, strain SWE1 (second series), hits give low values 0.972 | locus YJL187C, strain SWE1, hits give low values 0.998 | locus YJR043C, strain POL32, hits give low values 0.977 | locus YJR066W, strain TOR1, hits give low values 0.998
